From PubChem BioAssay
Most compounds without a hit are left out; they make up all but 13% or so of the library.
HCV inh – inhibitors of hepatitis C virus infection; Huh7.5.1 HCVcc-Cre infection, luciferase reporter, 44 h; Potency, µM (titrated, usually from 41.8 µM), inactives show top-dose activity change, negative = inhibition, most hits filed as inhibitors; 340,000 compounds, 3.4% hits; AID 651820; note: potency is the fitted concentration of half-maximal effect
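Compounds are dispensed onto cells plated 4 h earlier at 1,000 per well, with HCVcc-Cre virus (about 0.5 moi) added next. Following 44 h of culture, luminescent signal is measured for 15 sec after 15 min with substrate at room temperature.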
HCMV inh – inhibitors of human cytomegalovirus; HFF cells, HCMV-luciferase reporter, 72 h; stronger effect = lower value; 410,000 compounds, 4.5% hits; activity change, negative = inhibition, % at 57.5 µM; in the data active = activity change below about -60%; inconclusive = no clear call, values can overlap the other calls; inactive = above about -39%
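Compounds were evaluated in HFFs infected with an HCMV luciferase reporter virus (MOI 1 PFU/cell). Luciferase in lysates collected 72 h post infection served as the replication measure.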
Pf growth 96h – P. falciparum growth inhibition at 96 hour, primary screen for plastid delayed-death inhibitors; Potency, µM (highest dose often 28.7 µM), for the others: top-dose activity change, negative = inhibition, usual class: inhibitors; 320,000 compounds, 6.9% hits; P. falciparum luciferase reporter growth, 96 h; note: potency is the fitted concentration of half-maximal effect
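Compounds incubated with erythrocytes infected by luciferase-expressing P. falciparum (2% hematocrit, 0.05% parasitemia final) for 96 hours, 37 C in 5% CO2. Growth inhibition scored as decreased luciferase luminescence.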
Pf growth 48h – inhibits P. falciparum growth in the first generation, 48 h; P. falciparum luciferase growth in erythrocytes, 48 h; 310,000 compounds, 5.9% hits; AID 504832; Potency, µM (top dose mostly 28.7 µM), inactives show at the top dose activity change, negative = inhibition, actives largely listed as inhibitors; note: potency is the fitted concentration of half-maximal effect
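Luciferase-expressing parasites in RBCs, 2% Hct / 0.1% parasitemia final; RPMI 1640 + 0.5% Albumax; 37 C, 5% CO2, one generation; luminescence read-out, lower signal = inhibition.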
* marks the source's active call; other numbers are inactive results; i = inactive; ? = inconclusive; / = not tested or not shown; [ ] = dose if it differs, or a comment. Unless noted, calls come from the whole dose curve; as a rule, active = well fitted inhibition curve with a large enough effect; inconclusive = small, poorly fitted or top-dose-only effect, or another doubt; inactive = no such curve, though single readings can be large or run the other way. % is set by controls: 0 for no effect and ±100 for the full control effect.

SMILES | HCV inh | HCMV inh | Pf growth 96h | Pf growth 48h
CCOC(=O)c1ccc(N/C=C\C(=O)c2cccc(OC)c2)cc1 | 13.1% | 43.2 | 107.9% | 138.3%
COC(=O)c1ccccc1NC(=O)Cc1nc(-c2ccc(OC)cc2)no1 | / | -2.5 | / | /
COc1ccccc1N1CCN(C(=O)c2noc(C)c2[N+](=O)[O-])CC1 | 24.1% | 0.0 | 18.8% | -12.8%
COc1ccc(C2(c3ccc(OC)cc3)NC(=O)N(CC(=O)NCC(C)c3ccccc3)C2=O)cc1 (configuration not stated) | ? | 0.6 | 11.7µM* | 11.7µM*
CCN(CC)C(=O)c1cccc(NC(=O)c2cc(C3CC3)nc3c2cnn3C(C)C)c1 | 7.08µM* | -33.8 | 5.22µM* | ?
CC(=O)N1c2ccc(S(=O)(=O)N(C)CC(=O)N(Cc3ccccc3)C(C)C)cc2CC1C (configuration not stated) | / | -19.0 | / | /
N#Cc1ccccc1S(=O)(=O)N1CCN(CC(=O)Nc2ccnn2C2CCCC2)CC1 | -5.3% | 3.2 | -0.8% | ?
C#CCN(C[C@@H]1[C@@H](OC(=O)Nc2cccs2)[C@@H](OC(=O)Nc2cccs2)Cn2c(=O)ccc(=O)n21)S(=O)(=O)c1ccc(C)cc1 | / | -103.5* | / | /
O=C(N/N=C\c1ccc([N+](=O)[O-])o1)C1COc2ccccc2O1 (configuration not stated) | ? | -84.2* | -18.2% | ?
CC(C)(C)OC(=O)NCCCCCNC(=O)c1[nH]cnc1C(=O)N[C@@H](CCCCNC(=O)OC(C)(C)C)C(=O)OC(C)(C)C | ? | / | 0.0% | 9.28µM*
Cn1c2ccccc2c(=O)c2c(=O)n(C3CCCCCC3)c(C3CCCCC3)nc21 | 0.8% | -25.9 | 10.4µM* | 8.28µM*
Cc1ccc2sc(NNC(=O)c3cc(-c4cccs4)nc4ccccc34)nc2c1C | -3.0%[8.37 µM] | 12.6 | 10.4µM* | ?
CCc1cccc(NC(=O)Cn2c(=O)n(CCCCCC(=O)NCc3ccc(F)cc3)c(=O)c3sccc32)c1 | / | -7.0 | / | /
Cc1nc([N+](=O)[O-])c(N2CCN(Cc3ccccc3)CC2)n1Cc1ccccc1 | -7.0% | -2.6 | 16.5µM* | /
COc1cc2ccccc2cc1C(=O)Nc1ccc2oc(-c3ccc(F)cc3)nc2c1 | / | 32.7 | / | /
C#CCSc1nnnn1-c1cccc(Cl)c1 | 25.1µM* | -4.9 | -1.4% | 35.6%
CC(=O)CCC(=O)O | / | / | -4.1% | -2.2%
Cc1ccc(-n2nnnc2-c2ccccc2)cc1 | 4.5% | -20.8 | 64.6% | -10.2%
O=C(CN1C(=O)CCc2cc(S(=O)(=O)N3CCOCC3)ccc21)NCc1ccccc1 | / | 7.9 | / | /
O/N=C/c1cc(Br)ccc1OCc1ccccc1F | ? | 42.0 | / | /
N#Cc1sc2nc3c(cc2c1N)CCCC3 | 1.5% | -64.2* | 11.7µM* | 74.0%
O=C(CN1CCN(S(=O)(=O)c2ccccc2Cl)CC1)NCC1(N2CCOCC2)CCCCC1 | -4.4% | -27.4 | ? | 11.7µM*
CCc1cc([N+](=O)[O-])cc(CC)c1N | 11.2µM* | -20.2 | ? | /
Cc1c(I)c(=O)n(-c2ccccc2)n1C | / | / | -10.7% | -5.5%
COCCNCC(O)CON=C1c2ccccc2-c2ccccc21 (configuration not stated) | -10.3% | -1.7 | ? | ?
SMILES | HCV inh | HCMV inh | Pf growth 96h | Pf growth 48h
CCC(=O)N/N=C(\C)CC(=O)Nc1ccc(F)cc1 | 16.4% | -23.5 | -6.3% | 0.5%
CCC1CCCCN1CCCNC(=O)CCCOc1cc(=O)n(C)c2ccccc12 (configuration not stated) | -12.2% | 68.7 | 6.57µM* | -22.4%
Cc1ccc(NC(=O)CCN2CCOCC2)cc1C | 13.1% | 9.7 | 0.928µM* | 18.7%
S=C(Nc1cccnc1)Nc1cccc2cnccc12 | -8.0% | -35.9 | 0.8% | 6.4%
COc1ccc(NS(=O)(=O)c2ccc(C(=O)N3CCC(C)CC3)cc2)cc1 | ? | -66.2* | / | /
COc1cc(/C=C2/CCC/C(=C\c3cc(O)c(OC)c(Cl)c3)C2=O)cc(Cl)c1O | 11.2µM* | -100.0* | 0.131µM* | ?
O=C(CSc1nc2c([nH]c3ccccc32)c(=O)n1-c1ccc(Cl)cc1)N1CCOCC1 | / | 12.3 | / | /
COC(=O)[C@]12C[C@H](CC(=O)N3CCOCC3)C(=O)N(Cc3ccccc3)C1=C[C@H](C1CCCC1)O[C@@H]2C | / | 11.0 | / | /
CCn1c(N2CCN(Cc3ccc([N+](=O)[O-])cc3)CC2)nc2ccccc21 | -8.9% | -6.2 | 13.1µM* | ?
CCCC(O)(c1ccc(Cl)cc1)C(CN1CCOCC1)c1ccc(Cl)cc1 (configuration not stated) | 14.1% | -20.9 | 28.3% | 1.85µM*
Cc1ccc(-c2nc3c(c(SCC(=O)Nc4cccc(C(=O)O)c4)n2)Cc2cccc(C)c2O3)cc1 | / | / | 3.3% | -11.7%
CCC1(c2ccccc2)NC(=O)N(CC(=O)Nc2cc(C(F)(F)F)ccc2N2CCCC2)C1=O (configuration not stated) | -21.6% | -0.9 | ? | ?
Cc1c(C(=O)NCCCN2CCCC2=O)oc2c(Cl)cccc12 | ? | -32.6 | 21.5% | -29.6%
Cc1ccc(-c2ccc(/C=N/NC(=O)c3ccccc3O)o2)cc1 | / | / | 0.828µM* | 0.586µM*
Cc1nnc(SCc2cc(=O)n3c(C)cccc3n2)s1 | / | 118.3 | / | /
Cc1ccc(CNCc2c(C(=O)O)n(Cc3ccc(C)cc3)c3cc(C)ccc23)cc1 | / | -107.0* | / | /
CCOc1ncccc1C(=O)Nc1cc(S(=O)(=O)N(CC)CC)ccc1N1CCOCC1 | ? | -65.9* | / | /
COc1cc(OC)c2c(-c3cccc(-c4ccc(N(C)C)cc4)c3)cc(=O)oc2c1 | ? | -72.6* | / | /
Cc1cc(NC(=O)c2cccc(Oc3ccccc3)c2)n[nH]1 | -23.0% | -70.9* | 350.1% | i
Cc1ccc(C2CC(=O)N3CN(c4ccc(Br)cc4)CSC3=C2C#N)o1 (configuration not stated) | 10.7% | 66.5 | 4.65µM* | /
CC(C)c1ccc(O)c(NC(=S)NC(=O)c2cccnc2)c1 | -9.5% | -15.0 | 6.6% | ?
CC(=O)c1ccc(NC(=O)c2ccc([N+](=O)[O-])o2)cc1 | ? | -104.7* | 3.4% | -10.6%
COc1ccc(OCC(=O)Nc2ccc(C(=O)OCc3cc(=O)n4nc(C)sc4n3)cc2)cc1 | / | -28.4 | / | /
COc1ccc(N2CCN(C(=O)C3CCN(S(=O)(=O)c4cnc[nH]4)CC3)CC2)cc1 | / | 7.5 | / | /
CC(C)C(=O)Nc1cc(C(F)(F)F)ccc1N1CCOCC1 | ? | 2.3 | 80.1% | ?
COc1ccccc1NC(=O)NCc1ccc2c(c1)OCO2 | -1.5% | / | 14.7µM* | 20.5%
Cc1ccccc1-n1cc[nH]c1=S | -9.0% | 9.4 | 0.6% | -5.8%
CCOc1ccc(C(=O)N/N=C/c2ccc(-c3ccc(S(=O)(=O)Nc4ncccn4)cc3)o2)cc1 | ? | 1.6 | / | ?
